Among the data in PubChem BioAssay (NCI) are growth inhibition values, retold here.

Assay [1] is described as follows: NCI Yeast Anticancer Drug Screen. Data for the rad50 strain (AID 155).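 Further: 0% = growth of vehicle-only cultures of the same strain.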 To be noted: S. cerevisiae rad50 strain growth inhibition, hits give high values. A digest of the protocol: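 Genetically altered yeast (DNA repair pathway); compound treatment; growth inhibition vs vehicle ctrl.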
The nature of assay [2]: NCI Yeast Anticancer Drug Screen. Data for the mec2-1 strain (AID 157). The following applies: S. cerevisiae mec2-1 strain, hits give high values. A digest of the protocol:
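Mutant yeast (mec2-1) grown with compound; growth inhibition relative to vehicle control reported.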

Assay [3] can be described thus: NCI Yeast Anticancer Drug Screen. Data for the sgs1 mgt1 strain (AID 161).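 Further: 0% = growth of cultures given vehicle only.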 To be noted: S. cerevisiae sgs1 mgt1 strain, hits give high values. A digest of the protocol: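 Yeast cells carrying a defined DNA-repair defect were exposed to test compounds. Growth inhibition was measured relative to vehicle-treated controls.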
Assay [4] in a line: NCI Yeast Anticancer Drug Screen. Data for the cln2 rad14 strain (AID 165).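 Further: 0% = growth equal to vehicle treated cultures.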 The following applies: S. cerevisiae cln2 rad14 strain, hits give high values. Summed up: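 Readout is yeast growth inhibition versus vehicle-treated controls, using a strain with cln2 and rad14 alterations exposed to compound.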
Assay [5] can be described thus: NCI Yeast Anticancer Drug Screen. Data for the bub3 strain (AID 167). To be noted: S. cerevisiae bub3 mutant strain, hits give high values. Summed up:
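Yeast carrying a defined mutation is treated with each compound, and growth is compared with that of vehicle-exposed cells to give inhibition.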

The nature of assay [6]: NCI Yeast Anticancer Drug Screen. Data for the mlh1 rad18 strain (AID 175). To be noted: S. cerevisiae mlh1 rad18 strain growth inhibition, hits give high values. A digest of the protocol:
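Genetically defined yeast (DNA repair-deficient) exposed to compounds; growth inhibition determined relative to vehicle.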

Setting [7] is: at 5.0 µM (retest, dose inferred, filed as 0.5).
Where [8] appears, read: at 50.0 µM (retest, dose inferred, filed as 5.0).

Several values for one entry are separate records, joined by “and”; a condition that tells them apart may be missing. Identical values can stand only once. The panel holds about 79,000 compounds, 15% with a hit somewhere; the sample as a whole holds those more often. Unmarked numbers belong to inactive results. Activity calls are given as the source filed them. No stated cut-off is given here; in the data, active means growth inhibition above about 70%; inactive means the rest.

Turning to `O=[N+]([O-])c1ccc2nc3ccccc3[n+]([O-])c2c1`, the growth inhibition in assay [1] (setting [7]) is 25%; in assay [1] (setting [8]), 99% (active); in assay [2] (setting [7]), 19%; in assay [2] (setting [8]) it was 99% (active); in assay [3] (setting [7]) it was 33%; in assay [3] (setting [8]) it was 100% (active). The growth inhibition is -1% in assay [4] (setting [7]); 99% (active) in assay [4] (setting [8]); 50% in assay [5] (setting [7]); 100% (active) in assay [5] (setting [8]); 38% in assay [6] (setting [7]); 99% (active) in assay [6] (setting [8]).

Consider `COc1cccc(NC(=O)c2c(SC)n[nH]c2N)c1`, for which the growth inhibition in assay [1] (setting [7]) was 26%; in assay [1] (setting [8]), 99% (active); in assay [2] (setting [7]) it was 38%; in assay [2] (setting [8]) it was 98% (active); in assay [3] (setting [7]), 35%; in assay [3] (setting [8]) it was 99% (active). Besides, the growth inhibition is 30% in assay [4] (setting [7]); 75% (active) in assay [4] (setting [8]); 43% in assay [5] (setting [7]); 99% (active) in assay [5] (setting [8]); 11% in assay [6] (setting [7]); 91% (active) in assay [6] (setting [8]).

For the molecule `Nc1cccc2c1-c1ccccc1C2=O`, the growth inhibition in assay [1] (setting [7]) was 15%; in assay [1] (setting [8]) it was 89% (active); in assay [2] (setting [7]), 1%; in assay [2] (setting [8]) it was 18%; in assay [3] (setting [7]) it was 4%; in assay [3] (setting [8]), 47%. For the same molecule, the growth inhibition was -1% in assay [4] (setting [7]); -7% in assay [4] (setting [8]); 1% in assay [5] (setting [7]); 15% in assay [5] (setting [8]); -35% in assay [6] (setting [7]); 29% in assay [6] (setting [8]).

In the case of `CCCCCCN(CCCCCC)CCCCCCCCCCCO`, the growth inhibition was 15% in assay [1] (setting [7]); 98% (active) in assay [1] (setting [8]); 7% in assay [2] (setting [7]); 98% (active) in assay [2] (setting [8]); 10% in assay [3] (setting [7]); 99% (active) in assay [3] (setting [8]). In addition, the growth inhibition was 12% in assay [4] (setting [7]); 98% (active) in assay [4] (setting [8]); 16% in assay [5] (setting [7]); 99% (active) in assay [5] (setting [8]); 11% in assay [6] (setting [7]); 94% (active) in assay [6] (setting [8]).

As to `COc1ccc(N=CC2CCCCC2=O)c([N+](=O)[O-])c1` (centres undefined), the growth inhibition in assay [1] (setting [7]) was 25%; in assay [1] (setting [8]), 69%; in assay [2] (setting [7]), 29%; in assay [2] (setting [8]), 42%; in assay [3] (setting [7]), -1%; in assay [3] (setting [8]), 12%. Further, the growth inhibition was 31% in assay [4] (setting [7]); 56% in assay [4] (setting [8]); 13% in assay [5] (setting [7]); 86% (active) in assay [5] (setting [8]); 53% in assay [6] (setting [7]); 61% in assay [6] (setting [8]).

With `CCCC(=O)c1ccc([N+](=O)[O-])o1`, the growth inhibition in assay [1] (setting [7]) is 13%; in assay [1] (setting [8]), 98% (active); in assay [2] (setting [7]), 7%; in assay [2] (setting [8]), 99% (active); in assay [3] (setting [7]), 15%; in assay [3] (setting [8]) it was 99% (active). The growth inhibition in assay [4] (setting [7]) was 4%; in assay [4] (setting [8]) it was 98% (active); in assay [5] (setting [7]), 16%; in assay [5] (setting [8]), 100% (active); in assay [6] (setting [7]), 1%; in assay [6] (setting [8]) it was 98% (active).

Consider `N#C/C(=N\O)C(N)=O`, for which the growth inhibition is 19% in assay [1] (setting [7]); 87% (active) in assay [1] (setting [8]); -3% in assay [2] (setting [7]); 93% (active) in assay [2] (setting [8]); 2% in assay [3] (setting [7]); 83% (active) in assay [3] (setting [8]). The growth inhibition was -1% in assay [4] (setting [7]); 75% (active) in assay [4] (setting [8]); 3% in assay [5] (setting [7]); 86% (active) in assay [5] (setting [8]); 26% in assay [6] (setting [7]); 86% (active) in assay [6] (setting [8]).

Regarding `CC(C)CNC(=O)C(C)O` (centres undefined), the growth inhibition is 13% in assay [1] (setting [7]); 88% (active) in assay [1] (setting [8]); 2% in assay [2] (setting [7]); 18% in assay [2] (setting [8]); 4% in assay [3] (setting [7]); 40% in assay [3] (setting [8]). For the same molecule, the growth inhibition in assay [4] (setting [7]) is 2%; in assay [4] (setting [8]), 14%; in assay [5] (setting [7]) it was 0%; in assay [5] (setting [8]) it was 7%; in assay [6] (setting [7]) it was 12%; in assay [6] (setting [8]), 40%.

As to `CC1C(=O)c2cc3c(cc2CCN(C)Cc2c1ccc1c2OCO1)OCO3` (centres undefined), the growth inhibition is 13.9% and 3.4% in assay [1] (at 50.0 µM); -16.4% and 5.75% in assay [2] (at 50.0 µM); -10.2% and 7.3% in assay [3] (at 50.0 µM); -3.65% and -3.7% in assay [4] (at 50.0 µM); -29.9% and -12.9% in assay [5] (at 50.0 µM); -31.8% and 14.6% in assay [6] (at 50.0 µM).

For the molecule `C(CCc1nn[nH]n1)CCC1CCCCC1`, the growth inhibition in assay [1] (setting [7]) was 13%; in assay [1] (setting [8]) it was 98% (active); in assay [2] (setting [7]), 10%; in assay [2] (setting [8]), 98% (active); in assay [3] (setting [7]) it was 11%; in assay [3] (setting [8]) it was 95% (active). Further, the growth inhibition in assay [4] (setting [7]) is 19%; in assay [4] (setting [8]) it was 97% (active); in assay [5] (setting [7]) it was 11%; in assay [5] (setting [8]) it was 98% (active); in assay [6] (setting [7]), -16%; in assay [6] (setting [8]) it was 97% (active).

Regarding `O=Cc1ccc(O)c(O)c1O`, the growth inhibition was -7% in assay [1] (setting [7]); 66% in assay [1] (setting [8]); -3% in assay [2] (setting [7]); 54% in assay [2] (setting [8]); -6% in assay [3] (setting [7]); 35% in assay [3] (setting [8]). In addition, the growth inhibition was 9% in assay [5] (setting [7]), 73% (active) in assay [5] (setting [8]), -30% in assay [6] (setting [7]) and 86% (active) in assay [6] (setting [8]).

`O=C1c2ccccc2-c2ccc(O)cc21`: the growth inhibition is 58% in assay [1] (setting [7]); 95% (active) in assay [1] (setting [8]); 17% in assay [2] (setting [7]); 84% (active) in assay [2] (setting [8]); 28% in assay [3] (setting [7]); 93% (active) in assay [3] (setting [8]). Moreover, the growth inhibition is 10% in assay [4] (setting [7]); 69% in assay [4] (setting [8]); 10% in assay [5] (setting [7]); 87% (active) in assay [5] (setting [8]); -11% in assay [6] (setting [7]); 90% (active) in assay [6] (setting [8]).

For `CCCCC(CC)CCC(C)OC(=O)CCl` (centres undefined), the growth inhibition was 15.4% and 0.5% in assay [1] (at 50.0 µM); -2.8% and -6.75% in assay [2] (at 50.0 µM); 2.5% and -19.6% in assay [3] (at 50.0 µM); -36.4% and -22.6% in assay [4] (at 50.0 µM); -6.25% and -15.2% in assay [5] (at 50.0 µM); -1.9% and 10.2% in assay [6] (at 50.0 µM).

As to `c1ccc(Cc2nc3ccccc3[nH]2)cc1`, the growth inhibition is -13.5% and -2.5% in assay [1] (at 50.0 µM); -33.8% and -4.1% in assay [2] (at 50.0 µM); -10.4% and -18.9% in assay [3] (at 50.0 µM); -4.9% and 2.65% in assay [4] (at 50.0 µM); -28.8% and -13.8% in assay [5] (at 50.0 µM); 0.7% and -16.4% in assay [6] (at 50.0 µM).

With `c1ccc([P+](Cc2ccccc2C[P+](c2ccccc2)(c2ccccc2)c2ccccc2)(c2ccccc2)c2ccccc2)cc1`, the growth inhibition is -15% and 20.1% in assay [1] (at 50.0 µM); -20.9% and 6.8% in assay [2] (at 50.0 µM); -5.3% and 7.25% in assay [3] (at 50.0 µM); -8.25% and 14.8% in assay [4] (at 50.0 µM); 1.6% and 7.8% in assay [5] (at 50.0 µM); -50% and 12.3% in assay [6] (at 50.0 µM).
